# Bioassay records (PubChem BioAssay)
# MITF primary: inhibitors of human MITF. hit rate 0.91% among 650,000. inhibition, % at 2.6 µM. O75030. AlphaScreen MITF homodimerization, bead proximity signal; in the data active means inhibition above about 50%;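 further: 0% = vehicle wells with protein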
# GPR151 activ: activators of human GPR151; Q8TDV0; hit rate 1% among 650,000; PathHunter beta-arrestin GPR151 cells, luminescence; activation, % at 11.2 µM; in the data active means activation above about 4.9%;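 further: 0% = median of compound wells and 100% = cells with positive control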
# TEAD-YAP block: TEAD-YAP interaction inhibition. hit rate 1.4% among 640,000. AID 1259422. inhibition, % at 9.12 µM. HEK-TIYL cells, TEAD-Gal4/YAP UAS-luciferase luminescence; in the data active means inhibition above about 32%;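 further: 0% = median of test compound wells and 100% = reference inhibitor wells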
# FBW7 act: human FBW7 E3 ligase activation, primary screen; Q969H0; AlphaScreen FBW7–phospho-cyclin E peptide binding, activator screen; normalized activity (activation), % at 26.1 µM; hit rate 0.13% among 650,000; AID 1259310; in the data active means normalized activity above about 1.9%;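 further: purified mutant Fbw7 with reduced substrate affinity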
# GPR151 conf act: confirmation of human GPR151 activators. shares compounds with GPR151 activ. GPR151 PathHunter beta-arrestin cells, luminescence, 90 min; % of EA-reagent control over plate median. activation, % at 11.2 µM. 6,700 tested, under 10 active. AID 1508609;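 active means mean percent activation across replicates above the confirmation screen cutoff of 4.91%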
# GPR119 ag: activates human GPR119 in a GPR151 counter-screen | shares compounds with GPR151 activ | GPR119 PathHunter beta-arrestin cells, luminescence, 90 min; 0 = compound-well median, 100 = enzyme-acceptor control | activation, % at 11.2 µM | hit rate 0.3% among 6,700 | AID 1508611;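 active means mean percent activation in the counterscreen above 29.09%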;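 further: counterscreen on off-target GPR119 to flag nonselective hits from the GPR151 activator screen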
# Target sequence (Q8TDV5 whole entry, looked up): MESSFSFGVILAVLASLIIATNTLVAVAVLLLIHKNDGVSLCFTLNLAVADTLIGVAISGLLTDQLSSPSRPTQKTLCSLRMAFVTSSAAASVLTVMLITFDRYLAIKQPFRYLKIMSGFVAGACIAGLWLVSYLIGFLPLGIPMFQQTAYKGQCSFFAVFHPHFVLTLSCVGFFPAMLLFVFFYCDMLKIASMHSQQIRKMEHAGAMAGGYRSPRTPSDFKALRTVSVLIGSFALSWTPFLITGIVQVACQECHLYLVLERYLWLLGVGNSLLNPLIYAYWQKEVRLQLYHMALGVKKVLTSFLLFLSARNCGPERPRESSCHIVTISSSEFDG
# * marks the source's active call; other numbers are inactive results; x = no result shown. Hits are enriched below; roughly 3.4% of the tested compounds scored in any of these assays.
SMILES,MITF primary,GPR151 activ,TEAD-YAP block,FBW7 act,GPR151 conf act,GPR119 ag
O=C(NCCO)C(=O)NCC(c1cccs1)S(=O)(=O)c1ccccc1 (centres undefined),2,4.9*,-1,0,0,-12
O=C(CNCCc1ccccc1)Nc1ccccc1N1CCCCCC1,25,3,-9,0,x,x
Cc1ccc(S(=O)(=O)n2ccn(C(=O)c3ccccc3Br)c2=O)cc1,-3,4.9*,-9,0,-1,-14
Cc1ccc(C(=O)CSc2nccn(-c3cccc4ccccc34)c2=O)cc1,7,1,-7,0,x,x
NC(=O)C1(N2CCCCC2)CCN(C(=O)Nc2ccc(F)cc2F)CC1,3,5.9*,-3,0,1,5
CCOC1(OCC)N=C(N)C2(C#N)C(c3cccc(Br)c3)C12C#N (centres undefined),23,1,-10,0,x,x
COc1ccc(S(=O)(=O)Nc2ccc3ccccc3c2)cc1NC(C)=O,8,3,-8,0,x,x
C[C@@H](O)[C@@H]1NC(=O)[C@H]2CN(S(=O)(=O)c3ccc(Cl)cc3)CCN2C1=O,-1,3,4,0,x,x
Cc1cc2oc(C(=O)Nc3cccnc3)c(C)c2cc1C,7,0,-29,0,x,x
CC(NC(=O)C(=O)NCC1CCNCC1)c1ccccc1 (centres undefined),2,0,2,0,x,x
Cc1cc(C(=O)Nc2cccc(NC(=O)c3ccccc3)c2)ccc1[N+](=O)[O-],8,6.3*,-11,0,0,3
CCOc1ccc(C(=O)N2CCC(c3ncncc3-c3ccncc3)CC2)o1,-3,18*,-9,0,1,11
COc1ccc(NC(=O)N(Cc2nnc3n2CCCCC3)c2ccc(C)cc2)cc1,0,-1,-17,0,x,x
COCCO[C@H]1[C@H](NC(=O)C(C)C)c2ccccc2C12CCN(C(=O)CCC(C)C)CC2,21,5.2*,4,0,0,8
CCN1CCN(Cc2nc(N)nc(Nc3ccccc3)n2)CC1,5,6.1*,8,0,0,13
COC(=O)c1c(N)sc(C(=O)Nc2ccccc2OC)c1C,10,-1,-36,1,x,x
CN1C(=O)C(O)(CC(=O)c2cccnc2)c2ccccc21 (centres undefined),18,14*,9,0,-1,-13
CCCn1ccc(NC(=O)C2CC(c3ccccc3O)=NO2)n1 (centres undefined),12,0,-9,0,x,x
CC(=O)N1N=C(c2ccc3nccnc3c2)CC1c1ccccc1 (centres undefined),13,5.9*,1,0,-2,-21
O=C(NCc1ccc(F)cc1)c1cc(-c2ccccc2Cl)nc2ccccc12,2,17*,8,0,1,16
CC1(C)CC(=O)c2c(oc3c(Cl)cc(NS(=O)(=O)c4ccc5ccccc5c4)cc23)C1,19,10*,0,2,1,14
CN(C)CCCNc1ncnc2sc3c(c12)CCCC3,-22,2,-7,0,x,x
COc1ccc(CCNc2cc(-c3ccc(OC)nc3)ncn2)cc1,6,5.2*,11,0,2,-4
CN(C)C(=O)CN1CCN(c2nc3nonc3nc2N2CCCCCC2)CC1,8,4.9*,3,0,0,5
O=C1c2ccc([N+](=O)[O-])cc2C(=O)N1c1ccc(Cl)c(Cl)c1,7,6.9*,9,0,1,7
SMILES,MITF primary,GPR151 activ,TEAD-YAP block,FBW7 act,GPR151 conf act,GPR119 ag
O=C(Cc1ccccc1[N+](=O)[O-])Nc1ccc2c(c1)OCO2,-6,-1,-27,0,x,x
CN(C)S(=O)(=O)c1cccc(C(=O)n2ncc(C#N)c2N)c1,-8,5.3*,5,0,0,0
CCn1c(SCC(=O)Nc2nc(C)cs2)nc2c(c1=O)SCC2,-4,6.3*,11,0,0,1
CN(CC(=O)NC1CCCc2ccccc21)S(=O)(=O)c1ccc(Br)s1 (centres undefined),1,11*,1,0,0,-4
CCOc1ccc(CC(=O)Nc2sc3c(c2C(N)=O)CCCCCC3)cc1OCC,-6,-1,-9,0,x,x
CC(C)CCN1CCNC(=O)C1CC(=O)N(C)CCc1cnn(C)c1 (centres undefined),18,5.6*,-3,0,0,6
COC(=O)c1ccc(C(=O)OC)c(NS(=O)(=O)c2cc(Cl)ccc2Cl)c1,-14,1,1,0,x,x
COc1cc2nc(NCc3cccnc3)nc(Nc3ccc4c(c3)OCO4)c2cc1OC,13,1,-8,0,x,x
CCCC(=O)Nc1ccccc1NC(=O)COc1ccc(Cl)c(C)c1,-1,1,-5,0,x,x
CC1CCN(Cc2cc([N+](=O)[O-])c(O)c3ncccc23)CC1,42,-1,-5,-1,x,x
C=CCc1cc(OC)ccc1OCCCCN1CCOCC1,33,-1,-2,0,x,x
Fc1ccc(-c2cc(NCCCN3CCOCC3)nc(-c3ccccn3)n2)cc1,-13,-1,10,-1,x,x
CCCSc1nc2c(c(=O)[nH]c(=O)n2C)n1CC(O)Oc1cccc2ccccc12 (centres undefined),11,6.2*,10,0,0,-8
Cc1cc2c(cc1C)C(c1ccccc1C)CC(=O)N2 (centres undefined),5,0,6,0,x,x
O=C(CCCCCNC(=O)c1ccccc1)N/N=C/c1ccccc1O,13,9.6*,10,0,1,11
CCCn1cnc2sc(C(=O)NCCc3ccc(OC)c(OC)c3)c(C)c2c1=O,10,1,4,0,x,x
O=C(CCNS(=O)(=O)c1ccc(Br)cc1)NCc1ccccn1,21,0,7,0,x,x
CCCNc1nc(-c2ccc(N3CCOCC3)nc2)nc2c1ncn2Cc1ccc(C(F)(F)F)cc1,-3,0,2,0,x,x
C(=N\Nc1ccccc1)/c1ccc2c(c1)OCCO2,6,5.3*,-11,0,-1,-3
CC(C#N)Sc1ncnc2sccc12 (centres undefined),-4,-1,-2,0,x,x
O=C1CSC(=O)N1C1CCCCC1NC(=O)C1(c2cccs2)CCCC1 (centres undefined),-1,5.5*,3,0,-1,-8
COc1ccc(Cl)cc1NC(=O)N1CCC(Cn2cnc3ccccc32)CC1,47,2,-5,0,x,x
O=C(Nc1ccccc1)OCC1CCCO1 (centres undefined),3,11*,-35,0,0,-5
